From article PMC12136788
Where a chain is given by its changes, count along the chain named. In all, about 24,000 sequences were measured (“enrichment r”: median about 0.99, highest 2% from about 3.7 on). The list comes from a sample in which the highest values are over-represented; it also holds similar and randomly drawn sequences.

B1: 55347689_55347809_2221_3pUTR_ENSMUSG00000021488_ENSMUST00000099490|mouse|control|control (ssRNA)
RNA: GGGAGUUCUACAGUCCGACGAUCACUCAGCAGUUUCAGGCUCCAUUGUCUUGGUAGAACCCAUUAAAUGGUCUGCAUGGGAAUUAGUAAUGAGGGAUUUCUGUUUCUCUUUUAUCCUGUUUGUGACAGGAUAUCUAGAAUACUCAACAGAGGAUUGAGCAUCA
B2: chr3:122152592:122152593:-_ENSG00000114030_ENST00000344337|hu_mus|motif|central (ssRNA)
RNA: GGGAGUUCUACAGUCCGACGAUCAUUUGUGAUGGCCCAAGCAGCUUCCUUCCUUGUCCGGAACUCUGCUGUUUGCAAUAUACGGAUAAGAGCUGGGAACAUGUUAGCAUCUAUCACAGUCUGGAUCUGUGCCCUAUUUCCAGCCAACAGAGGAUUGAGCAUCA
B3: chr17:60770872:60770873:+_ENSG00000011028_ENST00000303375|hu_hu|hu_hu_hu_mus_True|1_38 (ssRNA)
RNA: GGGAGUUCUACAGUCCGACGAUCUCUUUAAAAAAAAAAAAAAAAAGACAAACAAUAAUAGCACAUUUCGAGAAUCAAGAACUACAAUAGAGGGUCCAUGUCUUCGAUUUGUUCACAUCGUCCUGCACUGGGACACGACCAGGACAACAGAGGAUUGAGCAUCA
B4: chr17:60770872:60770873:+_ENSG00000011028_ENST00000303375|hu_hu|hu_hu_hu_mus_True|1_68 (ssRNA)
RNA: GGGAGUUCUACAGUCCGACGAUCUCUUUAAAAAAAAAAAAAAAAAGACAAACAAUAAUAGCACAUUAUUUAAAAAAAGAACUACAAUAGAGGGUCCGCUUUGAGUUUUUGUUCACAUCGUCCUGCACUGGGACACGACCAGGACAACAGAGGAUUGAGCAUCA
B5: chr17:60770872:60770873:+_ENSG00000011028_ENST00000303375|hu_hu|hu_hu_hu_mus_True|28_68 (ssRNA)
RNA: GGGAGUUCUACAGUCCGACGAUCUCUUUAAAAAAAAAAAAAAAAAGACAAACAAUAAUAGCACAUUAUUUAAAAAAAGAACUACAAUAGAGGGUCCGCUUUGAGUUGUCCAUGUUCUCGUCCUGCACUGGGACACGGGGACUGCAACAGAGGAUUGAGCAUCA
B6: chr17:60770872:60770873:+_ENSG00000011028_ENST00000303375|hu_hu|hu_hu_hu_mus_True|18_68 (ssRNA)
RNA: GGGAGUUCUACAGUCCGACGAUCUCUUUAAAAAAAAAAAAAAAAAGACAAACAAUAAUAGCACAUUAUUUAAAAAAAGAACUACAAUAGAGGGUCCGCUUUGAGUUUUUGUUCACAACAUUGUCCCCUGGGACACGGGGACUGCAACAGAGGAUUGAGCAUCA
B7: chr17:60770872:60770873:+_ENSG00000011028_ENST00000303375|hu_hu|hu_hu_hu_mus_True|58_68 (ssRNA)
RNA: B6 RNA with A77U, G78C, A86G, A117U, A119G, U121C, G122C, C124G, C126A
B8: chr17:60770872:60770873:+_ENSG00000011028_ENST00000303375|hu_hu|hu_hu_hu_mus_True|68_68 (ssRNA)
RNA: B6 RNA with A117U, A119G, U121C, G122C, C124G, C126A
B9: chr17:60770872:60770873:+_ENSG00000011028_ENST00000303375|hu_hu|hu_hu_hu_mus_True|1_18 (ssRNA)
RNA: GGGAGUUCUACAGUCCGACGAUCUCUUUAAAAAAAAAAAAAAAAAGACAAACAAUAAUAGCACAUUUCGAGAAUCAAGAACUACAAUAGAGGGUCCGCUUUGAGUUUUUGUUCACAACAUUGUCCCCUGGGACACGACCAGGACAACAGAGGAUUGAGCAUCA
B10: chrX:71482573:71482574:-_ENSMUSG00000031328_ENSMUST00000144429|mus_hu|FALSE|FALSE (ssRNA)
RNA: GGGAGUUCUACAGUCCGACGAUCCUGCCACUGAGAAAGGGCUCUUAGGGAUGGGAUCCCCUCCAUAAGUGACAUUGACGCCUACUGGACCCUGCUGGACAGGCGUGUACUUGACUGUGUAGGUGUUGUCAUGGUGGUCGAUGACAACAGAGGAUUGAGCAUCA
B11: chr6:38652254:38652255:-_ENSG00000124767_ENST00000373365|hu_hu|hu_hu_hu_mus_False|18_28 (ssRNA)
RNA: GGGAGUUCUACAGUCCGACGAUCCGAGAACUUCAUAGCAGGGAAGUCAAGCUUCUGCAGGAGGGUCAGUCCAAGAACCCUCGUAUAAAAAUCCAGGGACUUCUUAGGAUCCUUCACUCGUAGCAUGGUUUGCUGCAGUAGAAACAACAGAGGAUUGAGCAUCA
B12: chr18:67804014:67804015:+_ENSMUSG00000024537_ENSMUST00000025418|mus_hu|FALSE|FALSE (ssRNA)
RNA: GGGAGUUCUACAGUCCGACGAUCACAAUCGGUAUAGAAGUAACCAAUCUUAGACAUAUUCAGUGUAGAAAUAAUCAGAUCCAUUGCAAGCUGGCCAACAUUUCCAACAGAUACUGCUGGCCUGAAGAUGGGAGUGGAGAGGGACAACAGAGGAUUGAGCAUCA
B13: 58380664_58380784_167_CDS_ENSMUSG00000075700_ENSMUST00000107924|mouse|control|control (ssRNA)
RNA: GGGAGUUCUACAGUCCGACGAUCCUUGAGCAGCGGCCCGGUGGCGUACUGCAUCUUUAAUCUCUUGCUGGGCACGCCGCCCAGGUUGGCAGAGGCCUCGCUGCGGACCACCGCCGACGCCGCCACCAGCAGAAGCAGCAGGAGCAACAGAGGAUUGAGCAUCA
B14: 5649169_5649289_955_CDS_ENSG00000160633_ENST00000592224|human|control|control (ssRNA)
RNA: GGGAGUUCUACAGUCCGACGAUCACAGUCCGUCCUCUCGCCAUCGCCUGGCUGCUCCGCGGGCUCCCUUUUCACUACCGCUAACAGGCUGUCUGCCUUGCUCGACUGAGCGUGUGCUGUUGACUCGCUGGCCAAAUCUAAAUCCAACAGAGGAUUGAGCAUCA
B15: chr14:53325254:53325255:-_ENSG00000073712_ENST00000341590|hu_hu|FALSE|FALSE (ssRNA)
RNA: GGGAGUUCUACAGUCCGACGAUCAACCACUUUGCAAUCUACUUCAGUACAAAUGAAGGACAAUCGUACUUCAUCUGCAAACUCUACGGUGACCAUUUUGAUUUCCCAGUUGACAUUCCACUGUUUCAUGUUGCUGAAACGCCACAACAGAGGAUUGAGCAUCA
B16: 93044292_93044412_1315_3pUTR_ENSMUSG00000027217_ENSMUST00000111265|mouse|control|control (ssRNA)
RNA: GGGAGUUCUACAGUCCGACGAUCAGGAACAGCUGGUCCCAGGCCAGCCCUAGGUCCUUGUAGAGCCCAUGCCCCUUGCUUUAGAGCCUAGGUGAGGCCCCUUCAUGUCUGUCUUUUUUGUUUGUUUGUUUGUUUAUUUAAAAACAACAGAGGAUUGAGCAUCA
B17: chr1:235505951:235505952:+_ENSG00000152904_ENST00000391855|hu_mus|motif|central (ssRNA)
RNA: GGGAGUUCUACAGUCCGACGAUCUUUGUAGGCUUUAGCUUCAAGCUCUCUAAGAGUGUGUCGAGUGUAUGCAAAAGAACCGGCAUCCUCCAGGUACUGCACACAAUACUUUUUAAUAUCUAUAUUCUCUGUUCUCUGGCGCAGCAACAGAGGAUUGAGCAUCA
B18: 52190027_52197400_608_3pUTR_ENSMUSG00000020402_ENSMUST00000102758|mouse|control|control (ssRNA)
RNA: GGGAGUUCUACAGUCCGACGAUCGUUGAUGUGCUCCCUCUUGUACCCUGUCUUGAUUUUAGCAUUUUUUUUCCCAGUGUUCGGCGAGAAUGACGAAUCAAAGGUGAGCUUCAGUCCACGAGCAAGCUGGUCUUCCACAGUGAUCAACAGAGGAUUGAGCAUCA
B19: chr17:60770872:60770873:+_ENSG00000011028_ENST00000303375|hu_hu|hu_hu_hu_mus_True|68_78 (ssRNA)
RNA: GGGAGUUCUACAGUCCGACGAUCUCUUUAAAAAAAAAAAAAAAAAGACAAACAAUAAUAAUGGCACAUUUAAAAAAAGAACUACAAUAGAGGGUCCGCUUUGAGUUUUUGUUCACAUCGUCCUGCACUGGGACACGGGGACUGCAACAGAGGAUUGAGCAUCA
B20: chr17:60770872:60770873:+_ENSG00000011028_ENST00000303375|hu_hu|hu_hu_hu_mus_True|68_88 (ssRNA)
RNA: GGGAGUUCUACAGUCCGACGAUCUCUUUAAAAAAAAAAAAAAAAAGUUUAAAAACAAUAGCACAUUAUUUAAAAAAAGAACUACAAUAGAGGGUCCGCUUUGAGUUUUUGUUCACAUCGUCCUGCACUGGGACACGGGGACUGCAACAGAGGAUUGAGCAUCA
B21: chr17:60770872:60770873:+_ENSG00000011028_ENST00000303375|hu_hu|hu_hu_hu_mus_True|48_68 (ssRNA)
RNA: B20 RNA with U47A, U48C, U49A, A52C, C55U, U87A, A88G, G89A, G91A, U94G
B22: 71650973_71651093_4703_CDS_ENSG00000075292_ENST00000264447|human|control|control (ssRNA)
RNA: GGGAGUUCUACAGUCCGACGAUCGUAAUCCAGUUUAGAAAGCUUGCCUUGCAGGGCUGAGAUCCUUCCACUGCCUCCUCUGGUAAGACUGCUCUGAGUAGGUUUGAAUUUACUGCUGCUUUCUGCCAAGCCUGACCUGGCACUCAACAGAGGAUUGAGCAUCA

target: T1, UNK ZnF1-3 (human, UniProt Q9C0B0 31-174); test: nsRBNS (natural sequence RNA bind-n-seq); RBNS binding buffer (assumed for nsRBNS): 25 mM Tris pH 7.5, 150 mM KCl, 3 mM MgCl2, 0.01% Triton X-100, 500 ug/ml BSA, 20 U/ml SUPERase-In, 4 C; UNK is unkempt and MSI1 is Musashi-1; names of the RNAs are library labels; protein concentration not given here; high values mean tight binding
T1 sequence: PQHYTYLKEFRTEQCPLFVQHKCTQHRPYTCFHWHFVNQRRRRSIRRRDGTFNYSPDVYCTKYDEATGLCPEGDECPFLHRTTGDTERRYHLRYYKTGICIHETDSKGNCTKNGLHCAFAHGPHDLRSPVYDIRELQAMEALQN

Binder | binding signal
B1 | 0.567 enrichment R
B2 | 0.808 enrichment R
B3 | 2.39 enrichment R
B4 | 3.57 enrichment R
B5 | 4.92 enrichment R
B6 | 4.47 enrichment R
B7 | 4.95 enrichment R
B8 | 4.87 enrichment R
B9 | 3.43 enrichment R
B10 | 0.8 enrichment R
B11 | 0.508 enrichment R
B12 | 1.13 enrichment R
B13 | 0.563 enrichment R
B14 | 0.689 enrichment R
B15 | 0.398 enrichment R
B16 | 0.554 enrichment R
B17 | 1.14 enrichment R
B18 | 0.961 enrichment R
B19 | 5.39 enrichment R
B20 | 6.65 enrichment R
B21 | 5.29 enrichment R
B22 | 0.641 enrichment R
